Test results from PubChem BioAssay (NCATS).
A number with no mark means an inactive call. Records with an inconclusive call do not appear. Entries that show only a call come without a potency. Activity calls are given as the source filed them. The call rests on the fitted dose curve; in most records, active means well fitted curve in the direction sought with a large enough effect; inconclusive means small, poorly fitted or top-dose-only effect, or another doubt; inactive means no such curve, though single readings can be large; an effect the other way counts as inactive or inconclusive.

Columns and labels:
[1] = system: Nanoluciferase (engineered Oplophorus gracilirostris luciferase); test: Primary Nanoluciferase (NLuc) qHTS assay for identification of artifact compounds. (AID 1845222); on activity, negative = inhibition: series mostly up to about 54 µM
Summary of the method: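 Luminescence read-out of secreted NLuc in S16 cell conditioned medium (1:55); compounds tested with 15 min RT preincubation, then Nano-Glo substrate 1:100, 5 min. % inhibition vs no-enzyme and DMSO controls, 4-parameter Hill fit.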

[2] = Primary redox qHTS assay for identification of artifact compounds. (AID 1845223)
Summary of the method: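 Redox-cycling detection via DTT (250 uM final) oxidation coupled to Amplex Red (25 uM)/HRP (250 mU/mL) in HBSS. 15 min preincubation plus 30 min after DTT, room temperature. Ex/Em 525/598 nm; 4-parameter Hill fit against DMSO and 10 uM DA3003.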
Potency means the concentration at half of the fitted maximal effect.

Row | Compound | Potency [1] | Potency [2] | activity, negative = inhibition [1] | redox activity (% of DA3003) [2]
1 | CC(CC(C)O[C@@H]1O[C@H](CO)[C@@H](O)[C@H](O)[C@H]1O)OC(=O)/C=C/c1ccc(O)cc1 (stereo partly specified) | inactive | inactive |  | 
2 | OC[C@H]1O[C@@H](OCc2ccccc2)[C@H](O)[C@@H](O)[C@@H]1O | inactive | inactive |  | 
3 | CC1(C)CC[C@]2(C(=O)OC3OC(CO)C(O)C(O)C3O)CC[C@]3(C)C(=CCC4[C@@]5(C)C[C@@H](O)[C@H](OC6OC(C(=O)O)C(O)C(O)C6O)C(C)(C)C5CC[C@]43C)[C@@H]2C1 (stereo partly specified) |  |  | 1.92% [at 11.6 µM] | 1.95% [at 11.5 µM]
4 | CC1=CCC[C@@H]2[C@](CCc3ccoc3)(C(=O)O)[C@H](C)CC[C@@]12C | inactive | inactive |  | 
5 | C=C1C(O)C(OC(=O)c2ccccc2)C2C(C)(C(=O)O)CCCC2(C)C1CC/C(C)=C\CO (stereo unspecified) | inactive | inactive |  | 
6 | CCNC(=O)OC1CCN(c2nncc3cc(OC)c(OC)cc23)CC1 | inactive | inactive |  | 
7 | C/C=C(\C)C(=O)OC1C(C)C2(O)C3C=C(C)C(=O)C3CC(CO)=CC2C2C(C)(C)C12OC(C)=O (stereo unspecified) | inactive | inactive |  | 
8 | Cc1occc(=O)c1O[C@@H]1O[C@H](COC(=O)CC(C)(O)CC(=O)O)[C@@H](O)[C@H](O)[C@H]1O (stereo partly specified) | inactive | inactive |  | 
9 | N#Cc1ccc(C2CCCc3cncn32)cc1 (stereo unspecified) | inactive | inactive |  | 
10 | COc1ccc(N2CCN(CCCNC(=O)Cn3c(=O)c4cccn4c4c(C)ccnc43)CC2)cc1 | inactive | inactive |  | 
11 | Cc1cc(-c2nncc3c(C(C)(C)C)c(OCc4ncnn4C)nn23)no1 | inactive | inactive |  | 
12 | COc1cc(/C=C/C(=O)O[C@H]2[C@H](O)[C@@H](CO)O[C@@]2(CO)O[C@H]2O[C@H](CO)[C@@H](O)[C@H](O)[C@H]2O)cc(OC)c1O | inactive | inactive |  | 
13 | COc1cc(O)c2c(c1Cl)CC(C)OC2=O (stereo unspecified) | inactive | inactive |  | 
14 | OC[C@@]1(O)CO[C@H](OC[C@H]2O[C@@H](OCCc3ccccc3)[C@H](O)[C@@H](O)[C@@H]2O)[C@@H]1O | inactive | inactive |  | 
15 | N[C@@H](CCNCc1ccc(Cl)cc1)C(=O)N1CCCCC1 | inactive | inactive |  | 
16 | CC(C)(O)c1ccc2c(c1)C(=O)C[C@H]1[C@](C)(C(=O)O)CCC[C@]21C | inactive | inactive |  | 
17 | C[C@@H]1O[C@@H](O[C@H]2[C@@H]3C=CO[C@@H](O[C@@H]4O[C@H](CO)[C@@H](O)[C@H](O)[C@H]4O)[C@@H]3[C@@]3(CO)O[C@@H]23)[C@H](O)[C@H](O)[C@H]1OC(=O)/C=C/c1ccc(O)cc1 | inactive | inactive |  | 
18 | CN(C)CC(c1ccc(O)cc1)C1(O)CCCCC1 (stereo unspecified) | inactive | inactive |  | 
19 | COC(=O)C1=CO[C@@H](O[C@@H]2O[C@H](CO)[C@@H](O)[C@H](O)[C@H]2O)C2C1CC(O)C2C (stereo partly specified) | inactive | inactive |  | 
20 | CC(C)C(O)(CO)CCO[C@@H]1O[C@H](CO[C@H]2OC[C@](O)(CO)[C@H]2O)[C@@H](O)[C@H](O)[C@H]1O (stereo partly specified) | inactive | inactive |  | 

Row | Compound | Potency [1] | Potency [2] | activity, negative = inhibition [1] | redox activity (% of DA3003) [2]
21 | COCCCc1sc(-c2ccccc2)nc1C(=O)Nc1ccccc1-c1nc2cc(CN3CCCC3)cnc2s1 | inactive | inactive |  | 
22 | C=C1C2CCC3CC2(CC(O)C2(O)C1CC(OC1OC(CO)C(O)C(O)C1O)C2(C)C)CC3(C)O (stereo unspecified) | inactive | inactive |  | 
23 | CC[C@H]1OC(=O)[C@H](C)C(=O)[C@H](C)[C@@H](OC2O[C@H](C)C[C@H](N(C)C)[C@H]2O)[C@@H](C)C[C@@H](C)C(=O)/C=C/[C@]1(C)O (stereo partly specified) | inactive | inactive |  | 
24 | CCOC(=O)C1=C(N)Oc2ccc(Cl)cc2C1C(C#N)C(=O)OCC (stereo unspecified) | inactive | inactive |  | 
25 | C/C=C/C1OC2=C(C(=O)OC2(C)O)C(O)C1O (stereo unspecified) | inactive | inactive |  | 
26 | COc1cc(-c2ccc(O)cc2)c(OC)c(O)c1C1=CC(=O)OC1CC(=O)O (stereo unspecified) | inactive | inactive |  | 
27 | CCCCS(=O)(=O)NC(Cc1ccc(OCCCCC2CCNCC2)cc1)C(=O)O (stereo unspecified) | inactive | inactive |  | 
28 | CC(=O)OCC1=CCC2C(C)(C)CCCC2(C)C12CCC(C)(CC(=O)O)O2 (stereo unspecified) | inactive | inactive |  | 
29 | O=C(OCC1OC(Oc2ccc(O)cc2COC(=O)C2(O)C(O)CCC(=O)C2OC(=O)C2C=CCC2)C(OC(=O)C2C=CCC2)C(O)C1O)C1C=CCC1 (stereo unspecified) | inactive | inactive |  | 
30 | CC1=C(CO)CC(C(C)C2CCC3C4CC=C5CC(OC6OC(COC7OC(CO)C(O)C(O)C7O)C(O)C(O)C6O)CC(O)C5(C)C4CCC23C)OC1=O (stereo unspecified) | inactive | inactive |  | 
31 | C[C@H](/C=C/[C@@]1(O)[C@H](C)CC(=O)CC1(C)C)O[C@@H]1O[C@H](CO[C@@H]2OC[C@@H](O)[C@H](O)[C@H]2O)[C@@H](O)[C@H](O)[C@H]1O | inactive | inactive |  | 
32 | CCCSc1nc(NC2CC2c2ccc(F)c(F)c2)c2nnn(C3CC(OCCO)C(O)C3O)c2n1 (stereo unspecified) | inactive | inactive |  | 
33 | C[C@H]1CC[C@@]2(OC1)O[C@H]1CC3C4CC[C@H]5C[C@@H](O)CC[C@]5(C)C4CC(=O)[C@]3(C)[C@H]1[C@@H]2C (stereo partly specified) | inactive | inactive |  | 
34 | c1cc(-c2cc(C3CCNCC3)[nH]n2)ccn1 | inactive | inactive |  | 
35 | C/C=C1/C[N+](C)([O-])C2Cc3c([nH]c4ccccc34)C(=O)CC1C2C(=O)OC (stereo unspecified) | inactive | inactive |  | 
36 | C=C1C(OC(C)=O)CCC2(C)CCC(C(C)(C)O)CC12 (stereo unspecified) | inactive | inactive |  | 
37 | CCCc1[nH]nc2c1C(c1cc(Cl)cc(Cl)c1O)C(C#N)=C(N)O2 (stereo unspecified) | inactive | 11.9 µM (active) |  | 
38 | O=C(NCCN1CCCC1)c1cc(-c2ccc(CN3CCOCC3)cc2)nc2ccc(F)cc12 | inactive | inactive |  | 
39 | CC(=C\C(C)O)/C=C(\C)C(=O)CC1CC(CC(N)=O)CC(=O)O1 (stereo unspecified) | inactive | inactive |  | 
40 | C[C@@H]1O[C@@H](O[C@H]2[C@H](OC(=O)[C@]34CCC(C)(C)C[C@H]3C3=CCC5[C@@]6(C)C[C@@H](O)[C@@H](O)[C@@](C)(CO)C6[C@H](O)C[C@@]5(C)[C@]3(C)CC4)OC[C@H](O)[C@@H]2O)[C@H](O)[C@H](O)[C@H]1O[C@@H]1OC[C@@H](O)[C@H](O[C@H]2O[C@H](C)[C@@H](O)[C@H](O)[C@@H]2O)[C@H]1O (stereo partly specified) |  |  | 4.47% [at 11.6 µM] | 18.5% [at 11.5 µM]

Row | Compound | Potency [1] | Potency [2] | activity, negative = inhibition [1] | redox activity (% of DA3003) [2]
41 | NC[C@@H]1O[C@@H](O[C@@H]2[C@@H](O[C@@H]3O[C@H](CO)[C@@H](O)[C@H]3O)[C@H](O)[C@@H](N)C[C@H]2N)[C@@H](N)[C@H](O)[C@H]1O |  |  | 0% [at 11.6 µM] | -8.2% [at 11.5 µM]
42 | COC(=O)[C@]1(C)CCC[C@@]2(C)C(=O)CC[C@H]3C(=O)C=C(CC[C@@H]21)C3O (stereo partly specified) | inactive | inactive |  | 
43 | COc1c(C)c(OCC=C(C)C)cc2c1CNC2=O | inactive | inactive |  | 
44 | CC(C)c1ccc2c(c1)C(O)CC1C(C)(C(=O)O)CCCC21C (stereo unspecified) | inactive | inactive |  | 
45 | CN(C)CCC[C@]1(c2ccc(F)cc2)OCc2cc(C#N)ccc21 | inactive | inactive |  | 
46 | On1ncc(C2CCNCC2)c1-c1cccc(-c2ccccc2)c1 | inactive | inactive |  | 
47 | O=C(O)CC(CCc1ccccc1)OC1OC(CO)C(O)C(O)C1O (stereo unspecified) | inactive | inactive |  | 
48 | C/C=C/C(=O)OC1/C=C/C(O)C(OC(C)=O)CCC(=O)OC1C (stereo unspecified) | inactive | inactive |  | 
49 | O=C(C[C@@H]1C(C(=O)O)=CO[C@@H](O[C@@H]2O[C@H](CO)[C@@H](O)[C@H](O)[C@H]2O)/C1=C\CO)OCCc1ccc(O)c(O)c1 | inactive | inactive |  | 
50 | CC1C2=CC(=O)OC2(O)CC2C1C(OC(=O)c1ccccc1)C(OC(=O)c1ccccc1)C1(O)C2(C)CCC(O)C1(C)C(=O)O (stereo unspecified) | inactive | inactive |  | 
51 | O=C(Nc1cc(-c2ccccc2)nn1-c1ccccc1)c1ccc([N+](=O)[O-])cc1 | inactive | inactive |  | 
52 | C[C@@H]1C(=O)O[C@H]2[C@H]1CC[C@@]1(C)C(=O)C=C[C@@](C)(O)[C@H]21 | inactive | inactive |  | 
53 | COc1cc(/C=C/c2ccccc2)c(C(=O)O)c(O)c1CC=C(C)C | 13.2 µM (active) | inactive |  | 
54 | C#CCCCn1cc(-c2cccc3c2N[C@@H](C)CC(=O)N3)cn1 | inactive | inactive |  | 
55 | C=C1CCC2C(C)(C(=O)OC)CCCC2(C)C1CCC1=CCOC1=O (stereo unspecified) | inactive | inactive |  | 
56 | CC(=O)O[C@H]1C[C@@H](O)C(C)(C)C2C[C@@H](OC(C)=O)[C@]3(C)C(CC[C@@]4(C)[C@H](c5ccoc5)OC(=O)[C@H]5O[C@]543)[C@]21C (stereo partly specified) | inactive | inactive |  | 
57 | C=C1CCC2[C@](C)(CCC[C@]2(C)C(=O)O)[C@H]1CC/C(C)=C/C(=O)OC (stereo partly specified) | inactive | inactive |  | 
58 | COCCN1CCC(C(=O)NO)(S(=O)(=O)c2ccc(Oc3ccc(OC(F)(F)F)cc3)cc2)CC1 | inactive | inactive |  | 
